Test results published in PubChem BioAssay AID651784 (National Center for Advancing Translational Sciences (NCATS), 2012).
Inconclusive results are not listed. The source made the active and inactive calls. Calls follow the shape of the dose curve; as a rule, active = well fitted inhibition curve with a large enough effect; inconclusive = small, poorly fitted or top-dose-only effect; inactive = no such curve, though single readings can be large or run the other way.
Potency is read from the fitted curve at half-maximal effect.

Assay: Acumen qHTS Assay for Inhibitors of the mTORC1 Signaling Pathway in MEF (Tsc2-/-, p53-/-) Cells: Hit Validation;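 also: phospho-rpS6 Ser235/236 immunofluorescence normalized to propidium iodide cell count; nearly all actives have a fitted effect of over 65% in size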;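 as to activity change, negative = inhibition: cells exposed to compound for 24 hours; plate controls were DMSO for no effect and 7.5 nM rapamycin control for full effect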
Details: Acumen imaging; activity change, negative = inhibition: at 37.3 µM (top of the series)
`Cc1ccc(-c2nn(C)c(=O)c3ccccc23)cc1S(=O)(=O)NCCCN(C)C` showed an activity change, negative = inhibition of 5.39%. `CCOc1ccc(NC(=O)CSc2oc(-c3ccccc3)nc2S(=O)(=O)c2ccc(Cl)cc2)cc1` gave an activity change, negative = inhibition of -112%. For `CCCS(=O)(=O)c1c(S(=O)(=O)CCC)c2cc(C(C)(C)C)ccn2c1C(=O)c1ccc(OC)c(OC)c1`, the activity change, negative = inhibition was -5.67%. For `CCN1CCOC(=O)C1CC(=O)Nc1cc(Cl)ccc1C` (stereo not given), the activity change, negative = inhibition was -93.4%. In the case of `COc1ccc(N2CCN(C(=O)C(C)n3nc(C)c4sc5ccccc5c4c3=O)CC2)cc1` (stereo not given), the activity change, negative = inhibition was 1.14%. Compound `CCc1ccc(S(=O)(=O)N(C(=O)Oc2ccccc2)c2ccc3oc(C)c(C(=O)OC)c3c2)cc1` has an activity change, negative = inhibition of -70.3%. In the case of `Cc1ccc(CN2C(=O)C(=O)c3cc(Br)cc(C)c32)cc1`, the Potency was 9.27 µM (active). Work on `Cc1ccc(S(=O)(=O)c2nc(-c3ccco3)oc2SC(C)c2ccccc2)cc1` (stereo not given) yielded an activity change, negative = inhibition of -7.74%. For `CCSc1ccccc1C(=O)Nc1ccc(-c2nc3ccccc3s2)c(O)c1`, the Potency was 13.1 µM (active). With `C#CCN1C(=O)C(O)(CC(=O)c2ccc(OC)c(OC)c2)c2cc(Br)ccc21` (stereo not given) the activity change, negative = inhibition was -24.1%. `NS(=O)(=O)c1cc(C(=O)O)c(NCc2ccco2)cc1Cl` gave an activity change, negative = inhibition of 34.6%. For `CCOC(=O)c1ccc(N2C(=O)c3n[nH]c(C)c3C2c2cccc(Br)c2)cc1` (stereo not given), the activity change, negative = inhibition was 4.8%. In the case of `CCc1cnc2c(c1SCC(=O)NCc1ccc(F)cc1)c(=O)n(C)c(=O)n2C`, the activity change, negative = inhibition was 5.42%. For `O=C(NCC1CCN(Cc2cccc(Cl)c2)CC1)Nc1ccc(F)c(Cl)c1`, the Potency was 9.27 µM (active). With `Cc1cccc(N2CCN(c3ncnc4c3nc3n4CCCCC3)CC2C)c1` (stereo not given) the Potency was 3.29 µM (active).
